# From the supplement of paper PMC11732987, “Enantioselective OTUD7B fragment discovery through chemoproteomics screening and high-throughput optimisation” (Communications Chemistry, 2025)
# Values without a mark were called inactive.
# Tests used:
# Assay in all cases: log2 ratio of Biotin-Ahx-Ub-VS probe labelling (fragment/DMSO); higher = less target engagement (more negative = stronger competition), active = hit call of the paper (q ≤ 0.05, log2 ratio ≤ -1)
# Details in all cases: compound concentration: 200 uM; treatment time: 3 h
# USP19 = target: T1, USP19 (UniProt O94966)
# T1 sequence (whole entry): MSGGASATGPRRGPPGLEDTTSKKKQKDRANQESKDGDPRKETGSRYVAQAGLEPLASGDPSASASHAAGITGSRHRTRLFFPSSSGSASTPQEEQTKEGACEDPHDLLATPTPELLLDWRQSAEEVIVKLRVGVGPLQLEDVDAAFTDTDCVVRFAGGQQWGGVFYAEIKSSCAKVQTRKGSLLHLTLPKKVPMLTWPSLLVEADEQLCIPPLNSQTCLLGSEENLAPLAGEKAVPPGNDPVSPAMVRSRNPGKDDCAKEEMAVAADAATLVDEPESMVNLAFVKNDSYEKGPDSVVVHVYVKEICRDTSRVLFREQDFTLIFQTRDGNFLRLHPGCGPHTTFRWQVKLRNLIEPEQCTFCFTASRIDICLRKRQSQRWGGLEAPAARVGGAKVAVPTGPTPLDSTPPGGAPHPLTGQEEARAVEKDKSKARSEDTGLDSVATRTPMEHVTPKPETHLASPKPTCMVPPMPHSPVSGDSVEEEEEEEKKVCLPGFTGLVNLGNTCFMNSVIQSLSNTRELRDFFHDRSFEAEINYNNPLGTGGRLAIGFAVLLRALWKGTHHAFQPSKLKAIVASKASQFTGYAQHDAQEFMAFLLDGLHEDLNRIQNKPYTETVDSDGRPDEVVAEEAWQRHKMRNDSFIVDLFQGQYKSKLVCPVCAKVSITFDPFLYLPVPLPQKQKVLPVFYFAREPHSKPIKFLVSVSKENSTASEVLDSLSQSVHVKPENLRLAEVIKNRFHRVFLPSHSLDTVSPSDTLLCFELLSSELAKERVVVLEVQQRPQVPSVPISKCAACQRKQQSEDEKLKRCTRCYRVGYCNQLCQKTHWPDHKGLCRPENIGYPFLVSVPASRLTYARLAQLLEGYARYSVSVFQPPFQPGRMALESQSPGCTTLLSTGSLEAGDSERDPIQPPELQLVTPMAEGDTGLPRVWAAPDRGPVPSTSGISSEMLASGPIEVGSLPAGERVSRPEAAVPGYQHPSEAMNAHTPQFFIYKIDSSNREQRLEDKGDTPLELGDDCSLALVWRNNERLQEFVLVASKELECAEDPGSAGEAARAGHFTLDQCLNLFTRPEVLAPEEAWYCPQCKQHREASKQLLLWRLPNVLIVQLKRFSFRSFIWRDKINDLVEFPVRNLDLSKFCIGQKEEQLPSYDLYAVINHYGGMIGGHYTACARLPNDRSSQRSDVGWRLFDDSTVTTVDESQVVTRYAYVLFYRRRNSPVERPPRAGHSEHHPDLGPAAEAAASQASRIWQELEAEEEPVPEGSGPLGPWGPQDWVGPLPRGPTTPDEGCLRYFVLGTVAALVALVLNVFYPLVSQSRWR
# Outline: (§1)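 HEK293T lysate in Tris/CHAPS/IGEPAL buffer with protease inhibitors (495 µg per sample) was given fragment at 200 µM or vehicle for 3 h, in triplicate. It then received Biotin-Ahx-Ub-VS at 0.5 µM final for 1 h. Labelled DUBs were NeutrAvidin-enriched, digested with LysC and trypsin, and run by diaPASEF LC-MS/MS. Values are average log2 fragment/vehicle ratios by unpaired t-test on global-median-normalised Spectronaut quantities of proteins with ≥2 unique peptides.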
# USP22 = target: T2, USP22 (UniProt Q9UPT9)
# T2 sequence (whole entry): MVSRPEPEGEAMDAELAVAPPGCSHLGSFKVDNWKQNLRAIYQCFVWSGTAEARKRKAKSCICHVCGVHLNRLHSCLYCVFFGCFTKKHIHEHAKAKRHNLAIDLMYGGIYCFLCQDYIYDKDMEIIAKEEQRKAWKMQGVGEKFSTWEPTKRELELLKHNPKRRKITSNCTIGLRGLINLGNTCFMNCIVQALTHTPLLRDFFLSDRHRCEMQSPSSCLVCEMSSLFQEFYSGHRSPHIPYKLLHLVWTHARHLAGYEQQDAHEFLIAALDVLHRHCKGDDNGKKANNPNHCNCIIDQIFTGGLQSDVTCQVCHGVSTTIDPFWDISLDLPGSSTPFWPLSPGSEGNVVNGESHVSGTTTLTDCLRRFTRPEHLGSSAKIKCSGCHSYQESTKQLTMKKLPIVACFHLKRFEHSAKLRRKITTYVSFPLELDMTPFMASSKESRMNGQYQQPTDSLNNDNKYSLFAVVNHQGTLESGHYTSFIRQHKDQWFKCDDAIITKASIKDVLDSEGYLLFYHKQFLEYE
# Outline: as §1
# USP24 = USP24 (UniProt Q9UPU5)
# Outline: as §1
# USP25 = target: T3, USP25 (UniProt Q9UHP3)
# T3 sequence (whole entry): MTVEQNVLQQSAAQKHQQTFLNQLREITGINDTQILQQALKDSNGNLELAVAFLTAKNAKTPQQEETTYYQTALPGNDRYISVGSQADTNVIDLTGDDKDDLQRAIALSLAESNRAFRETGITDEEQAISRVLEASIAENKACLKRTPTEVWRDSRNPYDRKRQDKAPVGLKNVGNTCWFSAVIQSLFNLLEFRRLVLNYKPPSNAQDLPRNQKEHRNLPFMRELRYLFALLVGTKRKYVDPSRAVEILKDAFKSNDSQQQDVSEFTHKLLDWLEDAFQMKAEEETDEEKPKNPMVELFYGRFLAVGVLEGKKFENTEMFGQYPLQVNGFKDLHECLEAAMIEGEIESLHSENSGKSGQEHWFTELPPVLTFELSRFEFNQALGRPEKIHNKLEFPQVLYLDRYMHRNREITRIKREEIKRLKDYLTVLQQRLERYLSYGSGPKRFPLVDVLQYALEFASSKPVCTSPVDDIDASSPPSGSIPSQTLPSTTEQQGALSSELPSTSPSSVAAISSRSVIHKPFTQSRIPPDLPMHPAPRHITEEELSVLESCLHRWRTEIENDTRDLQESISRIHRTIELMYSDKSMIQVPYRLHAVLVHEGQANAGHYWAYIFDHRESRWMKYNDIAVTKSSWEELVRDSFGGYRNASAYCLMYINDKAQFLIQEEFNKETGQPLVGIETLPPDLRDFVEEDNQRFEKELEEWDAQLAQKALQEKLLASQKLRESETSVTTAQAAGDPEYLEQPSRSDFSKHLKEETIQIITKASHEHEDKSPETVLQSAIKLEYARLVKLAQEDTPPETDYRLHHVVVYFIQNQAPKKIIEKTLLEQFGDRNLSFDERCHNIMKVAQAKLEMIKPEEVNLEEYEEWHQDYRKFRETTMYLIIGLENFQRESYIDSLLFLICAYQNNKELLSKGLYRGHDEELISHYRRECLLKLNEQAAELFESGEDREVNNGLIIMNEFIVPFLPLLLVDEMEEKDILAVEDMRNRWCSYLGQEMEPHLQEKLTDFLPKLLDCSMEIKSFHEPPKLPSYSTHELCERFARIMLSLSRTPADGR
# Outline: as §1
# USP28 = target: T4, USP28 (UniProt Q96RU2)
# T4 sequence (whole entry): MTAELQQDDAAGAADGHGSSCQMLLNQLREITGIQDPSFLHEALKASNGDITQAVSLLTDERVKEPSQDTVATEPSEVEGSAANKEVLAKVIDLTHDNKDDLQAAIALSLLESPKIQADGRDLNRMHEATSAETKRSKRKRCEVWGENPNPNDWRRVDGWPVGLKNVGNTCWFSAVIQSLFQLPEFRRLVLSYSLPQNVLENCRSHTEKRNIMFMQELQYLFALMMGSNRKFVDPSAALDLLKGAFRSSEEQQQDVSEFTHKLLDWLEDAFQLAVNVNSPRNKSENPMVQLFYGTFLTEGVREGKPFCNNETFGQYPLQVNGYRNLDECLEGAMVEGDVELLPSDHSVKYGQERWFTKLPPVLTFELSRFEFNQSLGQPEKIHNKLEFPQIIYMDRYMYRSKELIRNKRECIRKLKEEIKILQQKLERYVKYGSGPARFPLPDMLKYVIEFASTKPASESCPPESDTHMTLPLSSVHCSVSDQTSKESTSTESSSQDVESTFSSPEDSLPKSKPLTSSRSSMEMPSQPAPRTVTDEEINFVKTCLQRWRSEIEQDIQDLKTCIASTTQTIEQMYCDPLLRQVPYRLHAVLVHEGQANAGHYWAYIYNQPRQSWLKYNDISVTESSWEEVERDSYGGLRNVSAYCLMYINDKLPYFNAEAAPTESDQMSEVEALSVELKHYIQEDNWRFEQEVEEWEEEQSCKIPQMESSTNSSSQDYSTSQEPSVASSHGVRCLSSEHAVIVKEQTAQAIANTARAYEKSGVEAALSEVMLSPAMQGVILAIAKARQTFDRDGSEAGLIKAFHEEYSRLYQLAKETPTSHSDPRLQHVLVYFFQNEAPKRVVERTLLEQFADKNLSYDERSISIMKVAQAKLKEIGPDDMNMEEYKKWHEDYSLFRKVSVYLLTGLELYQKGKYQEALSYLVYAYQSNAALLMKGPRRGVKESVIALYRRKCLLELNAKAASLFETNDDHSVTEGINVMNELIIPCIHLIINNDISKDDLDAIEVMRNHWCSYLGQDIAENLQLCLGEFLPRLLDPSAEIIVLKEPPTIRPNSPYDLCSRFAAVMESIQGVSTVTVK
# Outline: as §1
# USP24, sequence (Q9UPU5 whole entry): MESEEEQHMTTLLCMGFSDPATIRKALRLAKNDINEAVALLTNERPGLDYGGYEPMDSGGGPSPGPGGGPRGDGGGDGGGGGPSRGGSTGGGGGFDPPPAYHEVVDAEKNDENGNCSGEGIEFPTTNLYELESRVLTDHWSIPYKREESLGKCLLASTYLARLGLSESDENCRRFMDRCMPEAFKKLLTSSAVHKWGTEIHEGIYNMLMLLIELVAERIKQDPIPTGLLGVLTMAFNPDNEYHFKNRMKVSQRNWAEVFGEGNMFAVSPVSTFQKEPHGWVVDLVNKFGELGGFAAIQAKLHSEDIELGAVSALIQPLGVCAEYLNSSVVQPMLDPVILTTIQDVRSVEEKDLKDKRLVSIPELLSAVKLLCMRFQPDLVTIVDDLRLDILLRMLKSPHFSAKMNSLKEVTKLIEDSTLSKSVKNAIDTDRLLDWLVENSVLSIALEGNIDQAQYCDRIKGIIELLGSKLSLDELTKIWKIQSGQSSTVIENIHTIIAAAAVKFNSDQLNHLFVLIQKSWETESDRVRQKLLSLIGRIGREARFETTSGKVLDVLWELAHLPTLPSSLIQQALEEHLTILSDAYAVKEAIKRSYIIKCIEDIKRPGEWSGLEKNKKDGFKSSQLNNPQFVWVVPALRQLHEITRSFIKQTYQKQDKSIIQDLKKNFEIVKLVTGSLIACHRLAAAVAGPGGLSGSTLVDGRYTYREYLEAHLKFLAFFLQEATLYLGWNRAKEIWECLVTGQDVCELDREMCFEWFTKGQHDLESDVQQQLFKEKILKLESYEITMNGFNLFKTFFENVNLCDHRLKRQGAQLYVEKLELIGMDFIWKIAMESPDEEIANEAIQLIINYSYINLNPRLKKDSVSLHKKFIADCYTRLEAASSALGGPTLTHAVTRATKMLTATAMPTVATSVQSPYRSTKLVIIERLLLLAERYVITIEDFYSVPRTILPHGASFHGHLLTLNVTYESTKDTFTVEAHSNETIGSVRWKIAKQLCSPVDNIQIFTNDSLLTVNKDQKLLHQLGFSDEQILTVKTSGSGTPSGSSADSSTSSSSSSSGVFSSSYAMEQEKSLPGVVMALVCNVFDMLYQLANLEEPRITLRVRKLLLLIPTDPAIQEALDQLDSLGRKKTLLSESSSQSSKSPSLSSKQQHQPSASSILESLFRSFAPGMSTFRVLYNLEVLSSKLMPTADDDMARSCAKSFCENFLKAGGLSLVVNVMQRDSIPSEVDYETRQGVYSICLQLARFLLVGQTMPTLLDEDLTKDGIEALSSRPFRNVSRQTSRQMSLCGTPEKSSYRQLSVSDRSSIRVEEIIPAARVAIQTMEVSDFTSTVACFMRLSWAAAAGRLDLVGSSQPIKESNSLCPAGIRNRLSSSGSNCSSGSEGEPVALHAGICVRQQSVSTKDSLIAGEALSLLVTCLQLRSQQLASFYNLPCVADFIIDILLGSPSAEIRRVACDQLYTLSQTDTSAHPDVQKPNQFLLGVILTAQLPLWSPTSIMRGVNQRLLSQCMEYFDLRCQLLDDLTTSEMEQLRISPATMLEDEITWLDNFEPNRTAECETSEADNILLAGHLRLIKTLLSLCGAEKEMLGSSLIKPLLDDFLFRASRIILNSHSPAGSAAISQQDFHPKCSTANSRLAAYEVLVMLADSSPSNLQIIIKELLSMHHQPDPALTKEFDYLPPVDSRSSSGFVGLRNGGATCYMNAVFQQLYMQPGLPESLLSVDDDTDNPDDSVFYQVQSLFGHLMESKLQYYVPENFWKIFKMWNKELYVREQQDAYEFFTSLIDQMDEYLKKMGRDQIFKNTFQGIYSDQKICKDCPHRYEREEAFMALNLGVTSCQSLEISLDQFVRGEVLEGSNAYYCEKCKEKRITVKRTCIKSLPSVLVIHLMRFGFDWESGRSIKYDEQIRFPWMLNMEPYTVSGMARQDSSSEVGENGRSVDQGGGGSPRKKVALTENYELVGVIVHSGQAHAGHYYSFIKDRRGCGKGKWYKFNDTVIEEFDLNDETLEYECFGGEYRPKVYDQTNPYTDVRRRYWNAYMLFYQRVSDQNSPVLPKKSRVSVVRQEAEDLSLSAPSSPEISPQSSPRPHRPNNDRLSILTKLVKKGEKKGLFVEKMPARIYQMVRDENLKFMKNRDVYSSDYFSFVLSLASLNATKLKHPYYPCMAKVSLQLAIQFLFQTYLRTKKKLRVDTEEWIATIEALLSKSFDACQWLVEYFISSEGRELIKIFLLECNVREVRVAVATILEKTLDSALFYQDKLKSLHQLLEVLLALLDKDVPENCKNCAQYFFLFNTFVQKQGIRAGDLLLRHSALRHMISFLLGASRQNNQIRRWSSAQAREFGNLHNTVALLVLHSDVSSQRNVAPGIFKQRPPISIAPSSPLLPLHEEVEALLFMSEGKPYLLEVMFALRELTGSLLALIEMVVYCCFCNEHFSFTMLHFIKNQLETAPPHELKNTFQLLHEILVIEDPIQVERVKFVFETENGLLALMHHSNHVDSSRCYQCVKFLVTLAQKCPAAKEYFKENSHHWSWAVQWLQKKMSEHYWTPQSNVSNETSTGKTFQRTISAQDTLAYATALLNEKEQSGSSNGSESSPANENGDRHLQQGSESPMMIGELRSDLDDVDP
smiles,measurement,setting,value
CN1C(=O)c2ccc(NC(=O)CCl)cc2C1=O,log2 ratio of Biotin-Ahx-Ub-VS probe labelling,USP19,-0.358
same,log2 ratio of Biotin-Ahx-Ub-VS probe labelling,USP22,0.0519
same,log2 ratio of Biotin-Ahx-Ub-VS probe labelling,USP24,-0.467
same,log2 ratio of Biotin-Ahx-Ub-VS probe labelling,USP25,-1.54 (active)
same,log2 ratio of Biotin-Ahx-Ub-VS probe labelling,USP28,-1.5 (active)
